Source: PubChem BioAssay
Hits are enriched below; roughly 2.8% of the tested compounds scored in any of these assays.
POLI inh = DNA polymerase iota (human) inhibition; Potency, µM (doses to about 115 µM), inactives show top-dose activity, negative = inhibition, actives largely listed as inhibitors; Pol iota fluorescent replication assay, 10 min; actives 1% (n = 390,000); Q9UNA4; AID 588590; note: potency is the fitted concentration of half-maximal effect
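Pol iota at 10 nM preincubated 15 min with compounds at room temperature; reaction started with fluorescent substrate, 50 nM final. Fluorescence read kinetically at 0 and 10 min; buffer-only wells as negative control.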
PI5P4K alpha inh = inhibitors of human PI5P4K alpha; P48426; PI5P4Kalpha enzyme, ADP-Glo luminescence, 60 min; hits give low values; max response, %; actives 1.2% (n = 330,000); AID 652105; active = max response of -50% or lower; inconclusive = between -30% and -50%; inactive = -30% or higher; note: value at the top dose of about 77 µM; % is set by controls: 0 for no effect and ±100 for the full control effect
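ADP-Glo luminescence end-point read after a 60 min room-temperature kinase reaction of PI5P4Kalpha plus substrate, initiated with ATP at 5 microM final. Buffer: 0.038 M HEPES pH 7.4, EGTA, 0.1% CHAPS, 5% DMSO.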
Pol beta inh = DNA polymerase beta (human) inhibition. P06746. Pol beta primer extension/strand displacement, fluorescence kinetic. Potency, µM (doses to about 114 µM), inactives show at the top dose activity change, negative = inhibition, usual class: inhibitors. actives 1.3% (n = 340,000); note: potency is the fitted concentration of half-maximal effect; % is set by controls: 0 for no effect and ±100 for the full control effect
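Kinetic readout of DNA synthesis with strand displacement by Pol beta. Compound and 10 nM enzyme sit 15 min at room temperature; 50 nM substrate starts the reaction, read immediately and at 10 min.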
Pol eta inh = inhibitors of human DNA polymerase eta. Q9Y253. recombinant Pol eta, fluorescent DNA replication assay. Potency, µM (highest dose often 114 µM), for inactives: at the highest dose activity change, negative = inhibition, hits mostly inhibitors. actives 1.2% (n = 390,000); note: potency is the fitted concentration of half-maximal effect; % is set by controls: 0 for no effect and ±100 for the full control effect
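Fluorescent replication assay: 50 nM final substrate added after a 15 min room-temperature compound preincubation with 10 nM enzyme. Signal taken at 0 min and again at 10 min.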
WRN inhibitor = blocks human WRN helicase; AID 651768; Potency, µM (series often up to 114 µM), for inactives: at the top dose activity change, negative = inhibition, most hits filed as inhibitors; Q14191; actives 0.46% (n = 360,000); WRN helicase unwinding, fluorescent forked duplex, kinetic; note: potency is the fitted concentration of half-maximal effect; % is set by controls: 0 for no effect and ±100 for the full control effect; nearly all actives have a fitted effect of over 55% in size
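Enzyme (20 nM final) and test compound sit together 15 min at room temperature before substrate addition. Substrate is a single-forked duplex oligonucleotide (100 nM) labelled with fluorophore and quencher, with 2 mM ATP; helicase unwinding raises red fluorescence, read kinetically.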
POLK inh = inhibitors of human DNA polymerase kappa | purified Pol kappa, fluorescent DNA synthesis assay, 10 min | Potency, µM (titrated, usually from 107 µM), for inactives: at the highest dose activity, negative = inhibition, most hits filed as inhibitors | actives 0.53% (n = 400,000); note: potency is the fitted concentration of half-maximal effect; % is set by controls: 0 for no effect and ±100 for the full control effect
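Enzyme at 10 nM met test compounds for 15 min at room temperature. Substrate addition (50 nM final) began the reaction, which was monitored by fluorescence at 0 and 10 min.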
An asterisk follows results filed as active; ? = inconclusive; / = no result given; [ ] = dose if it differs, or a comment. Unless noted, calls come from the whole dose curve; as a rule, active = well fitted curve in the direction sought with a large enough effect; inconclusive = small, poorly fitted or top-dose-only effect, or another doubt; inactive = no such curve, though single readings can be large; an effect the other way counts as inactive or inconclusive.

SMILES	POLI inh	PI5P4K alpha inh	Pol beta inh	Pol eta inh	WRN inhibitor	POLK inh
C/C(=N\OCC(=O)OC(C)C(=O)Nc1ccc(C)c(S(=O)(=O)N2CCOCC2)c1)c1ccc2c(c1)OCO2 (stereo not given)	?	-20.9	/	56.2µM*	-2.0%[11.6 µM]	-17.3%
C=CCc1ccccc1OCC(O)CN1CCN(c2ccccc2)CC1 (stereo not given)	79.4µM*	/	-4.8%	-17.7%	/	?
CCOc1ccc(-n2nc(CO)c(C(=O)NCc3ccc(Cl)cc3)n2)cc1	-3.0%	/	-12.8%	15.1%	/	-7.7%
Cc1ccc(NC(=O)CN(C)C(=O)c2cccc(S(=O)(=O)NCc3ccco3)c2)cc1	56.2µM*	?	/	?	-19.6%	?
CC1(C#CC[N+]2(C)CCCCC2)CCC2C(O1)c1ccccc1OC2(C)C (stereo not given)	39.8µM*	-2.3	0.3%	-10.0%	4.0%	5.5%
O=C(Cc1ccccc1)NCC1CCCO1 (stereo not given)	19.8%	/	-15.0%	-5.5%	-2.7%	-20.5%
O=C(O)Cn1c2ccccc2c2n[nH]c(=S)nc21	?	-55.9*	-1.7%	-12.8%	-0.9%	-32.5%
C=CCN1CCN(C(c2ccccc2)c2nnnn2CCC(C)C)CC1 (stereo not given)	?	-58.9*	2.9%	2.2%	?	-13.1%
COc1ccc(C2NC(=O)N(C)C3=C2C(=O)N(c2ccc(F)cc2)C3)cc1 (stereo not given)	18.8%	/	0.1%	-6.9%	/	-3.7%[60.1 µM]
CC(C)(C)N/N=C/c1cc(Cl)cc([N+](=O)[O-])c1O	-1.4%	-28.4	35.5µM*	?	-16.9%	-8.6%
CN(C)CCNC(=O)C(=O)Nc1cc2c3c(c1)CCN3C(=O)CC2	39.8µM*	-1.5	30.9%	3.6%	1.5%[11.6 µM]	?
N#CC1=C(N)NC(SCc2ccc(Cl)cc2)=C(C#N)C12CCCCC2	?	-2.1	8.8%	-12.8%	-5.8%[11.6 µM]	?
Cc1cc(C)c2nc(-c3ccccn3)cc(C(=O)NCc3cc(C)n(C)n3)c2c1	17.4%	-7.8	39.8µM*	-10.2%	-4.0%	0.5%
Cc1cnc2ccccc2c1/C=C/c1ccc(N(C)C)cc1	23.1%	/	/	/	/	-7.4%
O=C(O)c1ccc2c(c1)C(=O)N(Cc1ccco1)C2=O	?	-69.3*	1.4%	?	-33.8%	-10.3%
O=C(O)c1ccc(S(=O)(=O)c2ccc([N+](=O)[O-])cc2[N+](=O)[O-])cc1	1.12µM*	1.0	8.5%	79.4µM*	?	-23.3%
COC1=CC(=O)C(C2CC(=O)c3c(O)cc(O)cc3O2)=CC1=O (stereo not given)	?	?	/	?	28.2µM*	31.6µM*
CCOC(=O)c1ccc(NC(=O)Cn2ncc3c(C)n(Cc4ccccc4F)c(C)c3c2=O)cc1	3.6%	/	?	-7.8%	/	-3.6%
COc1ccc(Nc2cc(C)nc(N3CCOCC3)n2)cc1	31.6µM*	-1.0	24.0%	3.9%	-8.4%	-10.3%
CCC(C(=O)Nc1ccc(C(C)=O)cc1)n1cnc2nc3c(cc2c1=O)CCCC3 (stereo not given)	27.6%	/	22.7%	1.1%	/	-8.4%[60.1 µM]
CCCCCCCCCCCCCCCC[n+]1ccc(CC(O)c2c(C)[nH]c3ccccc23)c2ccccc21 (stereo not given)	118.3%	/	/	/	/	64.1%
COc1ccc(-c2noc(CC(=O)Nc3ccc(Br)cc3C)n2)cc1	23.8%	/	-0.6%	-8.6%	/	7.5%
O=C(CN1C(=O)C(=O)N(Cc2ccco2)C1=O)Nc1ccccc1	?	-16.1	/	20µM*	-19.4%	-31.3%
COc1ccc(N(CC(=O)N/N=C/c2ccco2)S(=O)(=O)c2ccccc2)cc1	?	/	8.91µM*	89.1µM*	-30.2%	-22.1%
CCn1nc(CC(=O)Nc2ccc(-n3cnnn3)c(OC)c2)c2ccccc2c1=O	0.5%	-2.2	31.6µM*	?	-12.0%	-20.8%
SMILES	POLI inh	PI5P4K alpha inh	Pol beta inh	Pol eta inh	WRN inhibitor	POLK inh
CC1CCN(C(=O)C(C)OC(=O)c2ccc(S(C)(=O)=O)c([N+](=O)[O-])c2)CC1 (stereo not given)	-10.6%	/	/	/	/	1.6%
CCCCCCCCCCC[N+](C)(C)CC/C=C1/c2ccccc2Sc2ccc(Cl)cc21	-15.3%	15.8	?	-13.0%	-16.4%	-1.2%
Cc1cccc(C)c1NC(=O)Cc1cccs1	?	?	39.8µM*	?	-31.8%	-14.4%
CCOc1ccccc1NC(=O)C(=O)NCCc1sc2nc(-c3ccc(OC)cc3)nn2c1C	4.3%	/	-1.2%	-9.8%	/	1.0%[60.1 µM]
CCC12CN3CC(C)(CN(C1)C3c1c[nH]c3ccc(OC)cc13)C2=O (stereo not given)	17.2%	/	3.5%	-19.7%	/	-17.5%
COCCn1c(SCC(=O)Nc2cccnc2Cl)nc2cc(Cl)ccc2c1=O	9.1%	7.4	/	-0.7%	-1.1%	-13.4%
CCOc1ccc(CCNC(=O)c2cnc3sc(N4CCCCCC4)nn3c2=O)cc1	89.1µM*	/	-8.9%	-11.8%	/	-0.6%
CC1=Nc2ccccc2/C1=C/c1c(N)n2c(S(=O)(=O)C(C)C)nsc2nc1=O	49.9%	-76.0*	-15.9%	?	?	-20.7%
NC(=O)c1cc(NC(=O)c2cc(Br)c(Br)s2)cc(C(N)=O)c1	5.2%	-19.9	39.8µM*	-2.6%	-23.1%	-22.4%
CSc1ncc(C(=O)Nc2cccc(Cl)c2C)c(-c2ccccc2)n1	4.7%	/	-27.1%	-6.0%	/	4.9%
COc1ccccc1CNC(=O)c1oc2ccc3c(c2c1C)C(=O)CC(C)(C)O3	89.1µM*	/	1.8%	/	/	-18.7%
O=C(N/N=C/c1ccccc1Cl)c1[nH]c2ccc(Br)cc2c1-c1ccccc1	79.4µM*	6.4	?	50.1µM*	25.1µM*	?
Cc1ccccc1NC(=S)NC(=O)/C=C/c1ccco1	?	-58.3*	31.6µM*	17.8µM*	79.4µM*	?
CSc1ccc(/C=C2\C=C(C(O)c3ccc(SC)cc3)c3ccccc32)cc1 (stereo not given)	2.7%	/	/	/	/	-7.1%
COc1ccc(CN2CCSc3sccc3C2=O)cc1	-15.7%	0.0	79.4µM*	-2.0%	-8.0%	-6.7%
CCCn1nnc(NC(=S)NC(=O)/C=C/c2ccco2)n1	?	-63.4*	?	?	?	50.1µM*
Cc1ccc(S(=O)(=O)NCc2ccncc2)cc1	2.7%	1.0	3.7%	-11.8%	3.1%	6.9%
CCCCc1nc(NCCNC(=O)c2ccco2)c(C#N)c2c1CSC(C)(C)C2	?	/	3.9%	89.1µM*	?	?
Cc1ccccc1-n1nc(CO)c(C(=O)NCCc2ccccc2)n1	10.3%	/	3.5%	-23.2%	/	-5.0%
COc1ccc(-c2cc(C(F)(F)F)n3nc(C(=O)NCC45CC6CC(CC(C6)C4)C5)cc3n2)cc1	89.1µM*	/	?	-5.3%	/	-20.4%
COc1cc(NC(=O)C2CCN(S(=O)(=O)c3c(C)noc3/C=C/c3ccccc3F)CC2)cc(OC)c1OC	8.3%	/	4.6%	4.7%	/	-6.7%[60.1 µM]
CC(=O)c1ccc(NC(=O)CSc2nc(-c3ccccc3C)nc3c2c(=O)n(C)c(=O)n3C)cc1	4.9%	/	2.9%	-10.0%	/	-4.2%[60.1 µM]
CC1CCCCN1C(=O)CSc1nc2ccccc2nc1Cc1ccc(Cl)cc1 (stereo not given)	4.1%	/	-16.5%	-24.7%	/	-15.4%[60.1 µM]
